# PubChem BioAssay (NCI)
# Several values for one entry are separate records, joined by “and”; a condition that tells them apart may be missing. Equal values may be shown once. This is part of a sample that, as a whole, favours compounds with a hit. Of some 83,000 tested, about 20% had one in any assay.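 96-well plates, one dose, 48 hours. Percent growth reported; active if below 10.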 A number with no mark means an inactive call. Activity calls are given as the source filed them.
# Test system: MDA-MB-468 breast
# Experiment: NCI-60 one-dose screen, 48 h (100 = growth as untreated, 0 = no growth, -100 = all killed)
# Settings: 10 µM unless noted
row,Compound,growth
1,CCCCCCCCc1ccc(OCCOCC[N+](C)(C)CC)cc1 (tested in a mixture with another compound),-11.3% (active)
2,COc1ccc(-c2cc(-c3nnc(SCC(=O)Nc4ccc(C(C)=O)cc4)o3)c3ccccc3n2)cc1,45.5%
3,Cc1ccc(NC(=O)N/C(N)=N/c2nc(=O)c3ccccc3s2)cc1,89.9%
4,COc1nc2ccc(C)cc2cc1/C=[N+](\[O-])c1ccccc1,79.3%
5,Cc1ccc(S(=O)(=O)N2CCc3ccc(O)c4c3C2Cc2ccc3c(c2-4)OCO3)cc1 (stereo not given),1.75% (active)
6,CCN(CC)CCOc1ccc(C(=C(C)Cc2ccc(OC)cc2)c2ccc(OCCN(CC)CC)cc2)cc1,-25.4% (active)
7,Brc1ccc(-c2nn(-c3ccccc3)cc2-c2nn[nH]n2)s1,98.8%
8,COc1ccc2nc3cc(Cl)ccc3c(N3CCN(c4nccc(Nc5ccc(Cl)cc5)n4)CC3)c2c1,82.8%
9,CCN(CC)c1ccc(/C=N/N=C(N)N)cc1,26%
10,CCN(CC)CCCCCCCNc1cc(OC)cc2c(C)ccnc12,40.5%
11,CS(=O)(=O)c1ccc(Cl)c([N+](=O)[O-])c1,103%
12,C#Cc1cccc(NC(=O)Nc2ccccc2NC(=O)CCl)c1,-45.2% [8.25 µM] (active)
13,Cc1ncsc1CCO,99.2% and 107%
14,C#C[C@@]1(O)[C@@H](CO)O[C@@H](n2cc(Cl)c3c(N)ccnc32)[C@@H]1O,72.3%
15,CCCCC(O)c1ccccc1 (stereo not given),98.6%
16,Cn1c2ccccc2c2nnc(NCCCCO)nc21,95.8%
17,C=C1C(=O)O[C@H]2[C@H]1CC/C(COC(=O)/C=C\C(=O)NCc1ccc(Cn3c(=O)sn(CCCC)c3=O)cc1)=C\CC[C@@]1(C)O[C@@H]21,-70.9% (active)
18,CC(SC(C)C(=O)N/N=C/c1cccc(Cl)c1)C(=O)N/N=C\c1cccc(Cl)c1 (stereo not given),97.4%
19,C=C1c2c(C)nn(-c3ccc(C#CCOC4OC(CO)C(O)C(O)C4O)cc3)c2N(C)C23C[C@H]1C1(C)c4c(C)nn(-c5ccc(C#CCOC6OC(CO)C(O)C(O)C6O)cc5)c4N(C)C(C)(C[C@H]12)C3 (stereo not given in full),-16.4% (active)
20,O=[P@@]1(c2ccccc2)O[C@H](COCc2ccccc2)[C@@H](OCc2ccccc2)[C@H](OCc2ccccc2)[C@H]1O,21.3%

row,Compound,growth
1,O=C1Nc2ccc(F)cc2C12Nc1cc(Cl)ccc1S2 (stereo not given),107%
2,COc1ccc(-c2csc(NC(=O)c3cc(OC)c(OC)c(OC)c3)n2)cc1,86.8%
3,CN(C)CCNC(=O)c1ccc(-c2nc3ccc4[nH]ncc4c3c3c2COCC3)cc1,-54.5% (active)
4,Nc1ccc2c(c1)/C(=N/O)c1cc([N+](=O)[O-])ccc1-2,89.8%
5,C[C@H](CCC(=O)NCc1ccc(C(=O)Nc2ccccc2N)cc1)[C@H]1CC[C@H]2[C@@H]3[C@@H](O)C[C@@H]4C[C@H](O)CC[C@]4(C)[C@H]3CC[C@]12C,71.2%
6,Cc1cc(Cl)nc(N(CCCNc2ccnc3cc(Cl)ccc23)Cc2ccccn2)n1,0.122% (active)
7,COc1cc(/C=N/Nc2ncnc3c2c(C)nn3-c2ccc(F)cc2)ccc1O,92%
8,Nc1c(C(=O)Nc2cccc(C(F)(F)F)c2)sc2nc3c(cc12)CCCCC3,-9.93% (active)
9,COc1ccc(/C=C2\NC(=S)NC2=O)cc1,102%
10,Nc1ncc(-c2ccc3ncnc(N4CCc5ccc(Cl)cc54)c3c2)cn1,-38% (active)
11,Cn1cnc2nc(Cl)nc(Cl)c21,21.7%
12,O=C1C(Cl)=C(Nc2ccc(S(=O)(=O)N3CCOCC3)cc2)C(=O)c2ccccc21,74.1%
13,NN1C(=O)CSC1=S,119%
14,O=C(Nc1ccccc1)P(=O)(O)c1ccccc1,94.3%
15,C=CC[N+]1(CCO)CCN=C1CCCCCCCCCCCCC (stereo not given),-78.3% (active)
16,Cn1cc(C(=O)NCCC(=N)N)cc1NC(=O)CN=C(N)N,96.7%
17,S=c1nc2[nH]c3ccccc3c2n[nH]1,109%
18,COc1ccc(Br)cc1NC(=O)Nc1cccc2c1ccn2Cc1ccnc(N)c1,-14.4% (active)
19,C#CCOc1cccc(-c2nc(N)nc(Nc3ccccc3SSc3ccccc3Nc3nc(N)nc(-c4cccc(OCC#C)c4)n3)n2)c1,73%
20,O=C(O)CCCCCCCCCCN1C(=O)/C(=C2/C(=O)N(CC(=O)O)c3ccc(Br)cc32)SC1=S,102%
